Bioassay records (PubChem)
PK Bst – Pyruvate Kinase; purified pyruvate kinase, luminescence ATP production; ribose 5-phosphate activator present at AC10; Potency, µM; 51,000 tested, 1.2% active; AID 361, 2006; in the data active = potency below about 11 µM; inconclusive = mostly about 12 µM to 25 µM;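 the screen sought inhibitors and activators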;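 also: scaled between full activation by ribose 5 phosphate and full inhibition by luteolin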
GBA activity – Glucocerebrosidase; Lysosomal acid glucosylceramidase (Homo sapiens), P04062; purified enzyme, resorufin glucoside fluorescence (screen aimed at inhibitors), 20 min; Potency, µM; 48,000 tested, 1.1% active; in the data active = potency below about 15 µM; inconclusive = mostly about 16 µM to 33 µM;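 also: the screen sought inhibitors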
Target sequence (P04062 whole entry, looked up): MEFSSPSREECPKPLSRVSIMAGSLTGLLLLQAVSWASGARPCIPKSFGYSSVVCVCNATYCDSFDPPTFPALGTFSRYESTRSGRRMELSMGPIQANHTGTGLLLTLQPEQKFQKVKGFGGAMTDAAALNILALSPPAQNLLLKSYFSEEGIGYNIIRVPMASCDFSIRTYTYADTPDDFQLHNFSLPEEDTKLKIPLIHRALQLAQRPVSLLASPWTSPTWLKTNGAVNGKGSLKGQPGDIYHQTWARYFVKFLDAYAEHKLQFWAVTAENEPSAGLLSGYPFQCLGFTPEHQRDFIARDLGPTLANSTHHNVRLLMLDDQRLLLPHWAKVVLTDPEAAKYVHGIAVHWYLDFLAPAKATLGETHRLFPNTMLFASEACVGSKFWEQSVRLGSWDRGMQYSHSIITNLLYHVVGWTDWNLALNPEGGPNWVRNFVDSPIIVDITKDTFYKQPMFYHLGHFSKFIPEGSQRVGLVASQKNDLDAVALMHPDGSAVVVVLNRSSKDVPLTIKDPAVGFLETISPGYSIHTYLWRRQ
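Compounds titrated against 0.2 nM normal enzyme, 30 uM resorufin beta-D-glucopyranoside substrate, citrate/phosphate buffer with taurocholate and tween-20, pH 5.9. Reaction ran 20 min at room temperature; fluorescence (Ex 548/Em 600) gave AC50.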
* hit, by the source's call. This is a sample that favours compounds with a hit; in the whole collection about 2.3% have one here. Potency is read from the fitted curve at half-maximal effect.

Results for Cc1c(NS(=O)(=O)c2cccc3nsnc23)c(=O)n(-c2ccccc2)n1C ?
PK Bst: >25.6

Results for CCCOC(=O)C1[C@H]2C(=O)N(C(C)c3ccc(OC)cc3)C[C@]23C=C[C@H]1O3 (stereo not given in full) ?
PK Bst: >57; GBA activity: 12.8*

How did Cc1ccc(Nc2nc(N)nc(CN3CCCCCC3)n2)c(C)c1 do in these assays?
PK Bst: >57

How did CCOc1ccc(C2C=C(c3ccccc3)Nc3nnnn32)cc1 (stereo not given) do in these assays?
PK Bst: >57; GBA activity: 3.74*

What do the screens show for `N#Cc1c(N)oc(-c2ccc3c(c2)OCO3)c1-c1ccc2c(c1)OCO2`?
PK Bst: >57; GBA activity: >76.9

How did CCC(=O)Nc1cc2nn(-c3ccccc3)nc2cc1Cl do in these assays?
GBA activity: >76.9

Results for CCCCOC(=O)Cn1c(=N)n(CCN2CCOCC2)c2ccccc21 ?
PK Bst: >57; GBA activity: >76.9

Results for CCCNC(=O)NC(C(=O)OC)C12CC3CC(CC(C3)C1)C2 (stereo not given) ?
PK Bst: >57; GBA activity: >76.9

How did COc1nc(-c2ccccc2)ccc1-c1noc(-c2ccccc2F)n1 do in these assays?
PK Bst: >57; GBA activity: 3.75*

Results for O=C(OCc1nnc(-c2ccccc2)o1)c1ccc2c(c1)OCCO2 ?
PK Bst: >57; GBA activity: >76.9

How did COc1ccccc1Nc1nc(N)nc(CSCCO)n1 do in these assays?
GBA activity: >76.9

How did COc1ccccc1N1CCN(CC(=O)Nc2ccc(C)c(F)c2)CC1 do in these assays?
PK Bst: >57; GBA activity: >76.9

Results for O=C(Nc1cccc(OC(=O)c2ccco2)c1)c1ccco1 ?
PK Bst: >57; GBA activity: >76.9

What do the screens show for `c1cc2c(cc1Nc1nc(-c3ccc4c(c3)OCO4)cs1)OCCO2`?
PK Bst: inconclusive; GBA activity: >76.9

Results for COc1ccc(-c2cc(C(=O)NCCN3CCOCC3)c3ccccc3n2)cc1 ?
PK Bst: inactive

What do the screens show for `CCN(Cc1ccncc1)S(=O)(=O)c1ccc(C(C)=O)cc1`?
PK Bst: >57; GBA activity: >76.9

Results for O=C1NC(=O)[C@@H]2C3c4ccccc4C=CN3[C@H](C(=O)c3cccs3)[C@H]12 (stereo not given in full) ?
PK Bst: 6.21*; GBA activity: >76.9

Results for CCCCCOc1ccc(C2C(C(C)=O)=C(C)Nc3ncnn32)cc1OC (stereo not given) ?
PK Bst: >57; GBA activity: >76.9

How did COc1ccccc1Nc1nc(N)nc(CSc2ncccn2)n1 do in these assays?
PK Bst: >57; GBA activity: >76.9

How did CCC1Oc2ccc(C)cc2N(CC(=O)NCc2cc(OC)ccc2OC)C1=O (stereo not given) do in these assays?
PK Bst: >57; GBA activity: >76.9

How did COC(=O)c1sc(=S)sc1C(=O)OC do in these assays?
PK Bst: >57; GBA activity: >76.9

Results for CCc1ccc(NC(=O)C2CC(=O)N=C(N)S2)cc1 (stereo not given) ?
PK Bst: >57; GBA activity: inconclusive

Results for CN1C(=O)CC(n2c(CO)nc3ccccc32)C1=O (stereo not given) ?
PK Bst: >57; GBA activity: >76.9

Results for Cc1ccc(Cn2ccc(NC(=O)c3c(-c4ccccc4Cl)noc3C)n2)cc1 ?
PK Bst: >57

What do the screens show for `COc1cccc(NC(=O)N(CCCN2CCOCC2)C(C)c2cc3cccc(OC)c3o2)c1` (stereo not given)?
PK Bst: >57; GBA activity: 9.63*

How did CCOCCCNC(=O)c1ccc2c(c1)OCO2 do in these assays?
PK Bst: >57; GBA activity: >76.9

What do the screens show for `CCn1c(-c2c[nH]c3ccccc23)n[nH]c1=S`?
GBA activity: 10.8*

How did Oc1ccc(-c2csc(NCc3ccco3)n2)cc1 do in these assays?
PK Bst: inactive; GBA activity: inactive

What do the screens show for `COC(=O)c1ccc(NC(=O)C2CCN(S(C)(=O)=O)CC2)cc1`?
PK Bst: >57; GBA activity: >76.9

What do the screens show for `CC(C)c1ccc(NC(=O)C2CCN(S(C)(=O)=O)CC2)cc1`?
PK Bst: >57; GBA activity: 12.4*

How did COc1ccccc1Nc1nc(N)nc(CN2CCN(c3ccccc3F)CC2)n1 do in these assays?
PK Bst: >57; GBA activity: 2.37*

What do the screens show for `COc1ccccc1OCC(=O)Nc1ccccn1`?
PK Bst: inconclusive; GBA activity: >76.9

What do the screens show for `COc1ccc(-c2nc(N3CCOCC3)nc3nn4c(C)c(CCC(=O)O)c(C)nc4c23)cc1`?
PK Bst: >57; GBA activity: >76.9

Results for O=C(Nc1ccn(-c2ccccc2)n1)c1ccc(S(=O)(=O)N2CCCCCC2)cc1 ?
PK Bst: >57; GBA activity: >76.9

How did COc1ccc(Br)cc1C(=O)Nc1ccc(N2CCN(S(C)(=O)=O)CC2)cc1 do in these assays?
PK Bst: >57; GBA activity: 11.7*

What do the screens show for `CCOC(=O)c1c(-c2cccs2)csc1NC(=O)c1ccco1`?
PK Bst: >57; GBA activity: >76.9

Results for CC1CC=C2C(C#N)=C(N)C(C#N)(C#N)C(c3cccs3)C2C1 (stereo not given) ?
PK Bst: >57; GBA activity: 10.7*

Results for Cc1cccc2c(=O)c(C(=O)N3CCCCCC3)c[nH]c12 ?
PK Bst: >57; GBA activity: 6.46*

How did Cc1ccc(N2CCN(S(=O)(=O)c3ccc(F)c(C)c3)CC2)c(C)c1 do in these assays?
PK Bst: 10.7*; GBA activity: >76.9

What do the screens show for `Cc1ccc(NC(=O)Nc2ccc(F)cc2)nc1`?
PK Bst: 4.71*; GBA activity: >76.9

What do the screens show for `Cc1cc(=O)oc(C)c1C(=O)NCCCN1CCN(c2ccccc2F)CC1`?
PK Bst: >57; GBA activity: >76.9

How did O=C(CSc1nc2ccccc2o1)c1ccc2c(c1)OCCO2 do in these assays?
PK Bst: >57; GBA activity: 13.6*

Results for CCCn1c(=O)c(C(=O)Nc2ccccc2C(=O)OC)c(O)c2ccccc21 ?
PK Bst: >57; GBA activity: 14.5*

How did COc1cccc(C(=O)Cn2c(=N)n(C)c3ccccc32)c1 do in these assays?
PK Bst: 2.48*; GBA activity: inactive

Results for C=CCNc1nc(N2CCCCC2)c(C#N)c2c1CN(Cc1ccccc1)CC2 ?
PK Bst: >25.6

What do the screens show for `Cc1ccc(NC(=O)CSc2nnc(-c3ccncc3)n2N)cc1C`?
PK Bst: >57; GBA activity: >76.9

What do the screens show for `O=C(COc1ccc(Cl)cc1Cl)Nc1ccccn1`?
PK Bst: 0.131*; GBA activity: >76.9

How did O=S(=O)(NC1CCCC1)c1ccc(S(=O)(=O)N2CCCN(Cc3ccccc3)C2)cc1 do in these assays?
PK Bst: >57; GBA activity: 14.7*

How did CCCCNc1cc(C)nc(NCc2ccccc2)n1 do in these assays?
PK Bst: >57; GBA activity: 6.26*

Results for Cc1ccc(C)c(/C(O)=C2\C(=O)C(=O)N(CCCN(C)C)C2c2cccnc2)c1 (stereo not given) ?
PK Bst: >57; GBA activity: >76.9

How did O=C(Nc1ccc2nc(-c3cccs3)[nH]c2c1)c1cccs1 do in these assays?
PK Bst: 10.2*; GBA activity: inactive

Results for CCCS(=O)(=O)N1CCCC(C(=O)N2CCOCC2)C1 (stereo not given) ?
PK Bst: >57; GBA activity: >76.9

What do the screens show for `CCOC(=O)C1CCCn2c1nc1sc3c(c1c2=O)CCCC3` (stereo not given)?
PK Bst: >11.4; GBA activity: >76.9

How did Cc1ccc(N2CCn3c2nc2c3c(=O)n(CCc3ccccc3)c(=O)n2C)cc1 do in these assays?
PK Bst: >57; GBA activity: >76.9

What do the screens show for `O=C(NC1CCCC1)C1CCN(S(=O)(=O)c2cccc3cccnc23)CC1`?
PK Bst: inconclusive; GBA activity: >76.9
